Compound activity: PubChem, National Center for Advancing Translational Sciences (NCATS)
Sampled rows, rich in hits. Any-hit rate of the full collection: about 6%.
DRD3 antagonist = blocks the human D3 dopamine receptor | D3R cells, DiscoveRx beta-arrestin luminescence, antagonist mode; active compounds read low | actives 2.5% (n = 360,000) | P35462 | max response, negative = inhibition, %; in the data active means max response below about -50%; inconclusive means no clear call, values can overlap the other calls; further: on the % scale 0 is the no-effect control and ±100 the full control effect
Target sequence (P35462 whole entry, looked up): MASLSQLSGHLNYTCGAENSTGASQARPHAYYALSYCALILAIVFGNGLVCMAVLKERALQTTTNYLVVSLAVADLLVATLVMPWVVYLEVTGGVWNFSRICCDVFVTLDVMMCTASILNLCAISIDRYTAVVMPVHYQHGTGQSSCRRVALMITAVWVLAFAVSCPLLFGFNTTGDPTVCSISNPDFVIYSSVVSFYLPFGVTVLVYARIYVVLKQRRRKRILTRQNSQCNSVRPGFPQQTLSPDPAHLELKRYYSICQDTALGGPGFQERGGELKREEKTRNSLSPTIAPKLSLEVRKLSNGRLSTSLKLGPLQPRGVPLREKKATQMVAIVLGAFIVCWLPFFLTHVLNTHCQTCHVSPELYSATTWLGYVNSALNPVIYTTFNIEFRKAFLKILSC
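Cells plated overnight at 1500 cells/well, then exposed to library compounds with dopamine controls for 90 minutes at 37 degrees C. DiscoveRx reagent added for 30–60 minutes at room temperature; luminescence read, quantitative HTS format.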
DRD3 agonist = activates the human D3 dopamine receptor | P35462 | D3R DiscoveRx beta-arrestin cells, luminescence, 90 min | max activation, % | actives 0.58% (n = 410,000); in the data active means max activation above about 30%; further: 0% is about no effect
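Cells at 1500/well, incubated overnight, then treated with pinned compounds (dopamine as control) for 90 min at 37 degrees C. DiscoveRx reagent added for 30 - 60 minutes at room temperature; luminescence read.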
D1 potentiator = potentiators of human D1 dopamine receptor | potentiation, % at 10 µM | AID 504651 | HEK293 TREx D1 cells, calcium flux, dopamine EC20 potentiation | actives 0.036% (n = 360,000) | P21728; in the data active means potentiation above about 30%; further: 0% is about no effect
D1 antag = human D1 dopamine receptor antagonism; P21728; HEK293 TREx D1 cells, calcium flux, dopamine EC80; active compounds read low; activity change, negative = inhibition, % at 10 µM; actives 3.2% (n = 360,000); AID 504652; in the data active means activity change below about -30%; further: on the % scale 0 is the no-effect control and ±100 the full control effect
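After overnight tetracycline induction at 30 C, force-coupled D1 HEK293 cells took up a no-wash calcium dye at room temperature. Compounds were added and monitored 180 s, and the response to EC80 dopamine was then recorded.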
D1 ag = activates the human D1 dopamine receptor; P21728; activation, % at 2 µM; actives 1% (n = 360,000); AID 504660; HEK293 T-REx D1 cells, calcium flux, agonist mode; in the data active means activation above about 30%; further: 0% is about no effect
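Tetracycline-induced HEK293 TREx D1 cells, force-coupled to calcium signalling, were dye-loaded with a no-wash calcium kit. Compound was pin-added after a 10 s baseline. Fluorescence was read kinetically at 1 cycle/s for 180 s, with calcium rises flagged as agonism.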
Active calls of the source: *; ? = inconclusive; . = not tested or not shown; ! = not confirmed by another sample.

SMILES | DRD3 antagonist | DRD3 agonist | D1 potentiator | D1 antag | D1 ag
CCCSc1nnc(-c2cnn(-c3ccccc3)c2-n2cccc2)n1C | -13 | 0 | -8 | -14 | 36*
CCOc1ccc(CN2C(=O)CCC2(C)C(=O)NCc2cccnc2)cc1 (stereo not given) | 26 | 4 | -8 | -30* | 3
N#CCC(=O)N1CCn2c1nc1ccccc12 | 49 | 9 | 0 | -1 | 2
CC(NC(=O)Nc1cccc(Cl)c1)C(c1cccs1)N1CCCC1 (stereo not given) | ? | -13 | -4 | 34 | 113*
Cc1cccc(C)c1NC1=C(Cl)C(=O)OC1OC(=O)c1ccccc1 (stereo not given) | 0 | -3 | -1 | -48* | -1
CCN1CCN(c2ncc3c(n2)CCN(Cc2ccc(OC(C)C)cc2)C3)CC1 | . | -21 | -1 | -40* | 1
COc1cc(-c2nc3ccc(C)cn3c2NCc2ccccc2)ccc1SC1CCCCC1 | 93 | 24 | -2 | -17 | 3
CC(=O)c1c(C)[nH]c(C(=O)Nc2cc(S(=O)(=O)N3CCCCC3)ccc2C)c1C | 0 | -10 | -10 | -31* | 4
CN(C)C/C=C/C(O)(c1ccccc1)c1ccccc1 | -8 | -3 | -10 | -8 | 2
CCCSc1nc(O)c(C(c2ccc(OC)c(O)c2)c2c(O)nc(SCCC)n(C)c2=O)c(=O)n1C | 3 | 7 | 4 | -16 | 3
COC(=O)c1cc2oc3ccccc3c2n1CC(=O)Nc1cccc(SC)c1 | . | -11 | -4 | -8 | 4
O=c1c2cc(NC(=S)N3CCCC3)ccc2nc2n1CCCCC2 | -23 | -13 | 10 | 0 | 1
CCCNC(=O)C(Cc1ccccc1)NC(=O)c1ccc(C(F)(F)F)cc1 (stereo not given) | 8 | 5 | 7 | 1 | -2
CC(C)C[C@@H](CNCC(=O)[C@H](C)NC(=O)c1[nH]cnc1C(=O)N[C@@H](C)CN)NC(=O)c1nc[nH]c1C(=O)N[C@@H](CC(=O)O)C(=O)O | -12 | 32* | . | . | .
CCOc1ccc2oc(C(=O)Nc3ccc(N4CCOCC4)cc3)c(C)c2c1 | 28 | 5 | -6 | -6 | 1
COc1ccccc1N1CCN(Cc2cnc3ccc(Cl)cn23)CC1 | -91* | -5 | -3 | 7 | 10
CC1CCc2c(cc(-c3ccccc3)n2-c2ccc(C(=O)NC(C)C)cc2)C1 (stereo not given) | . | -14 | -5 | -39* | 7
CC(=O)c1ccc(OC(C)C)c(CSc2nc(O)cc(=O)[nH]2)c1 | -103* | -32 | 0 | -9 | 2
Cc1ccc(C)c2nc3sc(C(=O)N4CCOCC4)c(N)c3cc12 | -28 | -1 | 1 | 4 | 1
CCC(Sc1nnc(C)n2c1cc1sccc12)C(=O)Nc1ccccc1F (stereo not given) | . | -14 | -3 | -5 | 2
COc1ccc(CN(C)C(=O)CCCNC(=O)c2ccc(Cl)cc2)cc1 | -5 | -4 | -2 | 13 | -4
CN(C)c1ccc(C=C2SC(=S)N(Cc3ccco3)C2=O)cc1 | 11 | 4 | . | . | .
CCc1ccc(N2CCn3c2nc2c3c(=O)n(Cc3ccc(F)cc3)c(=O)n2C)cc1 | . | 11 | -6 | -46* | 11
CN1CCC(=C2c3ccccc3C(O)c3ccccc32)CC1 (stereo not given) | -80* | 2 | -8 | -79* | 19
Cc1cccc(CNC(=O)CN2C(=O)C3CCCCN3c3ccc(C(=O)N4CCCC4)cc32)c1 (stereo not given) | . | 8 | 0 | 4 | 1
SMILES | DRD3 antagonist | DRD3 agonist | D1 potentiator | D1 antag | D1 ag
CCCNC(=O)C1(C)CCN(Cc2ccc(-c3ccccc3)o2)C1 (stereo not given) | -79* | -23 | . | . | .
COCCNC(=O)Cn1c(=O)n(-c2ccc(C)c(C)c2)c(=O)c2c3c(sc21)CCCCC3 | . | 10 | -1 | -3 | 0
Cc1nc(C)c(-c2ccc(SCC(=O)Nc3cccc(C)c3C)nn2)s1 | . | 6 | -5 | -9 | 1
COc1cc(/C=C2/C(=N)N3N=C(C(C)C)SC3=NC2=O)ccc1OS(=O)(=O)c1ccccc1 | 0 | -3 | -2 | -31* | 1
CC(=O)Nc1ccc(NC(=O)c2oc3ccc4c(c3c2C)C(=O)CC(C)(C)O4)cc1 | . | -9 | -5 | 2 | 1
Cc1[nH]c(C)c(S(=O)(=O)N(Cc2ccccc2)C(C)C)c1C(=O)N1CCCC1 | 5 | 2 | 5 | -34* | 1
CC(C)Oc1ccc(C(=O)Nc2cc(S(=O)(=O)N3CCOCC3)ccc2N2CCOCC2)cc1 | -3 | -3 | -1 | -40* | 1
CC(=O)CC1N(S(=O)(=O)c2ccc(C)cc2)c2ccccc2N1S(=O)(=O)c1ccc(C)cc1 | -19 | -5 | . | . | .
O=S(=O)(NCc1ccc(C(F)(F)F)cc1)c1ccc(-n2cnnn2)cc1 | -29 | -2 | -5 | -39* | 10
COc1ccc(NC(=O)CN(C)C(=O)c2cccc(NS(=O)(=O)c3ccc(Br)cc3)c2)cc1 | 17 | -2 | -8 | -5 | 3
CC(C)CC1OC(C)Cc2[nH][nH]c(=O)c21 (stereo not given) | 2 | -5 | . | . | .
C=C1C(=O)c2sccc2C(c2ccc(OC)c(OC)c2)C1COC(C)=O (stereo not given) | -116* | -32 | . | . | .
Cc1ccc(S(=O)(=O)N2CCCCC2)cc1NC(=O)C1=NN(c2ccccc2)C(=O)CC1 | -25 | -7 | -9 | -44* | 6
CCOc1ccc(NC(=O)Cn2c(=O)n(CCc3ccccc3)c(=O)c3c4c(sc32)CCCC4)cc1 | . | 5 | -2 | -36* | -1
CCn1c(C)c(C)c2cc(C(=O)NCCc3ccco3)ccc21 | -11 | -8 | -5 | -12 | -1
O=C(O)c1ccc(Nc2nc3ccccc3nc2NS(=O)(=O)c2cccs2)cc1 | -5 | 5 | 0 | -1 | 2
COc1cc(NC(=O)C2CC(c3c(F)cccc3Cl)=NO2)cc(OC)c1OC (stereo not given) | 42 | 20 | -7 | -39* | 20
O=S(=O)(Nc1ccc(-n2cnnn2)cc1)c1cccs1 | 2 | 1 | 3 | 3 | 1
Cc1ccc2occ(CC(=O)N(Cc3ccc(Cl)cc3)Cc3ccco3)c2c1 | . | 8 | 21 | -26 | 90*
COc1cccc(NC(=O)c2ccc(NCCCN3CCC(C)CC3)c([N+](=O)[O-])c2)c1 | -54* | -20 | 0 | 8 | 2
CCOc1ccc(-c2c(C)nn3c(C)c(C(=O)Nc4cc(C)cc(C)c4)cnc23)cc1OCC | . | -18 | -6 | 8 | 4
O=C(CCCC(=O)Nc1cccc(Br)c1)N/N=C/c1cc([N+](=O)[O-])ccc1O | ? | -21 | 2 | -8 | 4
O=C(CCn1cccn1)NCc1ccc(Cl)cc1 | . | 4 | 1 | -26 | 1
CCOC(=O)C(=CNc1ccc(NC2=NCC(C)(C)S2)cc1)C(=O)OCC | 104 | 52* | -3 | 6 | 10
CSc1nc(Oc2cccc(C(F)(F)F)c2)cc(C(F)(F)F)n1 | 0 | 1 | -7 | 9 | 2
CCN(CC)C(=O)[C@H]1CC(CC(=O)NCCCn2ccnc2)C(=O)N2CCc3c([nH]c4ccc(OC)cc34)[C@]12C (stereo not given in full) | 2 | 28 | . | . | .
